Laboratory results published in PMC5540273 (PLoS ONE, 2017).

Key:
Details in all cases: concentration: 1 μM, replicates: in singlicate; n = 1
[1] = system: T1, MLK1
T1 construct: gene MAP3K9

[2] = system: MLK2
[3] = system: MLK3
[4] = system: MRCKA
[5] = system: T2, MRCKB
T2 construct: gene CDC42BPB

[6] = system: MST1R
[7] = system: T3, MST1
T3 construct: gene STK4

[8] = system: T4, MST2
T4 construct: gene STK3

[9] = system: T5, MST3
T5 construct: gene STK24

[10] = system: MST4
[11] = system: MTOR
[12] = system: MUSK
[13] = system: MYLK2
[14] = system: MYLK4
[15] = system: MYLK
[16] = system: MYO3A
[17] = system: MYO3B
[18] = system: T6, NDR1
T6 construct: gene STK38

[19] = system: NDR2
[20] = system: NEK10
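Also: KINOMEscan kinase panel screen.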

Row | Compound | %Inh [1] [%] | %Inh [2] [%] | %Inh [3] [%] | %Inh [4] [%] | %Inh [5] [%] | %Inh [6] [%] | %Inh [7] [%] | %Inh [8] [%] | %Inh [9] [%] | %Inh [10] [%] | %Inh [11] [%] | %Inh [12] [%] | %Inh [13] [%] | %Inh [14] [%] | %Inh [15] [%] | %Inh [16] [%] | %Inh [17] [%] | %Inh [18] [%] | %Inh [19] [%] | %Inh [20] [%]
1 | Cl.Cl.NCC(NC(=O)c1cc(-c2cccnc2)c(-c2ccnc3[nH]ccc23)s1)c1ccccc1 (stereo not shown) [GSK1323434] | 0 | 0 | 48 | 39 | 35 | 84 | 0 | 8 | 0 | 15 | 10 | 18 | 15 | 98.2 | 23 | 39 | 0 | 67 | 13 | 79
2 | Fc1cc(Cl)ccc1Nc1ccnc2cc(-c3ccc(CN4CCSCC4)o3)ccc12 [GW560106] | 14 | 0 | 13 | 0 | 4 | 31 | 30 | 0 | 0 | 0 | 6 | 0 | 13 | 0 | 38 | 38 | 0 | 12 | 31 | 15
3 | CN(c1ccc(NC(=O)Nc2cccc(Cl)c2)cc1)c1ccnc(N)n1.Cl [GW830707] | 0 | 7 | 0 | 0 | 17 | 22 | 0 | 11 | 0 | 16 | 13 | 72 | 0 | 6 | 0 | 3 | 36 | 10 | 25 | 1
4 | O=C1NC(=O)C(c2ccccc2Cl)=C1Nc1cccc(Cl)c1 [SB-342409] | 0 | 28 | 0 | 11 | 14 | 0 | 3 | 8 | 0 | 0 | 4 | 8 | 11 | 3 | 9 | 0 | 3 | 1 | 0 | 51
5 | O=C(O)C(F)(F)F.O=c1[nH]ccc2nc(N[C@@H]3CCNC3)nc(Nc3ccc4c(c3)S(=O)(=O)CC4)c12 [GSK2181306] | 79 | 9 | 61 | 26 | 54 | 1 | 95.9 | 80 | 96.6 | 95.5 | 1 | 0 | 78 | 60 | 98.1 | 74 | 4 | 89 | 89 | 95.3
6 | COc1cc(Nc2nccc(N3CCC(NS(=O)(=O)c4ccc(NC(C)=O)cc4)CC3)n2)cc(OC)c1OC [GSK1379825] | 52 | 0 | 51 | 92.3 | 80 | 13 | 0 | 19 | 0 | 0 | 16 | 14 | 61 | 0 | 1 | 0 | 0 | 0 | 0 | 17
7 | COc1ccc(C2=C(Nc3cccc(O)c3)C(=O)NC2=O)cc1 [SB-390766] | 0 | 0 | 0 | 0 | 2 | 100 | 7 | 100 | 0 | 0 | 31 | 3 | 12 | 4 | 3 | 0 | 0 | 9 | 0 | 42
8 | Cc1cccc(Nc2nc(N[C@H]3CCCC[C@H]3N)ncc2C(N)=O)c1.Cl [GSK986310] | 85 | 40 | 76 | 13 | 0 | 44 | 34 | 0 | 52 | 34 | 0 | 27 | 7 | 93.8 | 29 | 8 | 0 | 27 | 0 | 71
9 | Cl.N#CCc1ccc(Nc2nccc(Nc3ccc(Oc4ccccc4)cc3)n2)cc1 [GW639905] | 0 | 0 | 0 | 6 | 0 | 2 | 20 | 0 | 0 | 0 | 24 | 14 | 1 | 9 | 0 | 0 | 3 | 0 | 0 | 8
10 | Cl.O=C(Nc1ccc(Oc2ccc3[nH]c(NC(=O)c4ccco4)nc3c2)cc1)Nc1cc(C(F)(F)F)ccc1F [GW683134] | 28 | 28 | 49 | 15 | 0 | 41 | 17 | 0 | 8 | 0 | 5 | 98.6 | 75 | 3 | 0 | 0 | 9 | 0 | 0 | 0
11 | O=C(Nc1n[nH]c2nc(-c3ccccc3O)ccc12)C1CC1 [SB-711880] | 0 | 0 | 0 | 4 | 0 | 10 | 0 | 16 | 0 | 20 | 16 | 0 | 85 | 0 | 28 | 36 | 1 | 6 | 0 | 0
12 | O=C(Nc1c(F)cccc1F)c1cc(C(=O)c2ccccc2F)c[nH]1 [GSK1326180] | 3 | 21 | 0 | 0 | 0 | 0 | 2 | 0 | 0 | 0 | 18 | 0 | 4 | 6 | 0 | 0 | 0 | 0 | 2 | 9
13 | COC(=O)Nc1nc2ccc(Oc3ccc(CC(=O)Nc4cc(C(F)(F)F)ccc4F)cc3)cc2[nH]1 [GW680903] | 0 | 0 | 0 | 39 | 0 | 34 | 0 | 0 | 4 | 0 | 26 | 95.5 | 0 | 0 | 10 | 12 | 0 | 0 | 0 | 21
14 | CC(C)c1nc(-c2ccc(F)c(NS(=O)(=O)c3c(F)cccc3F)c2)c(-c2ccnc(Nc3ccc(N4CCOCC4)nc3)n2)s1 [GSK1804250] | 52 | 8 | 52 | 4 | 0 | 46 | 17 | 3 | 23 | 23 | 32 | 8 | 2 | 1 | 7 | 51 | 54 | 23 | 0 | 7
